These results are taken from PubChem BioAssay (Tox21).

The target of the test is D(2) dopamine receptor (Homo sapiens) (UniProt P14416). Put plainly: Dopamine D2 receptor (DRD2) small molecule antagonists, cell-based qHTS assay (AID 1963595). An outline of the steps: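 Readout: HTRF cAMP, cAMP-d2 competing with cellular cAMP for anti-cAMP cryptate, read after 1 h. Cells: DRD2-HEK293. Conditions: 0.1 mM Ro20-1724, 12 nM quinpirole, 200 nM NKH477, 30 min RT.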
In general terms: qHTS replaces the single test concentration by a dilution series.

Molecules are shown by their SMILES. Where “and” joins values, the source holds several entries; their conditions need not be identical. Equal values may be shown once. Inconclusive results are not listed. Entries that show only a call come without a potency. Where a structure was tested more than once in an assay, its records may differ in their call. Calls of active or inactive are those of the source. Calls come from the whole dose curve; as a rule, active = well fitted inhibition curve with a large enough effect in the signal ratio in the repeat runs, with a control signal flat; inconclusive = weak or mixed curves, or effect the other way; inactive = flat fitted curve, though single readings scatter; the % refers to the signal ratio.
Potency is the fitted concentration of half-maximal effect.

Chain of D(2) dopamine receptor (Homo sapiens) (P14416 whole entry, looked up): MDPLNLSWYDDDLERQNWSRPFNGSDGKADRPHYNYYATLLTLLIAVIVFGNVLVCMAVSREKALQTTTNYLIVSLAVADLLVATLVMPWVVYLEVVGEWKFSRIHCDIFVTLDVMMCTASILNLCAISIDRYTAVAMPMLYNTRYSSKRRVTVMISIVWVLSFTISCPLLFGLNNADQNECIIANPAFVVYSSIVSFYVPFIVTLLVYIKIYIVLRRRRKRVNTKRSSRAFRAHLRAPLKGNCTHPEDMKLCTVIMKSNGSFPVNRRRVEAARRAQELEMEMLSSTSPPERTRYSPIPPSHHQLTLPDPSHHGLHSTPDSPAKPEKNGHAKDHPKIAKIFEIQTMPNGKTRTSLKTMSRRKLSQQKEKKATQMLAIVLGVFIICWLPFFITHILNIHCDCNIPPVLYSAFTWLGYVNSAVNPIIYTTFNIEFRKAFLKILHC

For `O=C(O)c1ccc(O)cc1O`, the Potency entry was “inactive”.

As for `O=C1NC(c2ccccc2)(c2ccccc2)C(=O)N1COP(=O)(O)O`, the Potency entry was “inactive”.

On to `CCC(C)(C)C1CCC(OC)CC1` (stereo unspecified), for which the Potency result is “inactive”.

For the compound `NNc1nncc2ccccc12`, the Potency entry is “inactive and 10.3 µM (active)”.

For `O=C(c1ccccc1)C1(O)CCCCC1`, the Potency result was “inactive”.

As to `CCCCCCCOC(C)=O`, the Potency result was “inactive”.

Take `C=C(C)C(=O)OCCNC(C)(C)C`: the Potency result was “inactive”.

In the case of `O=C(O)CCS`, the Potency result was “inactive”.

Regarding `CN1C(=O)CC(C)(c2ccccc2)C1=O` (stereo unspecified), the Potency result is “inactive”.

Turning to `CCCCCCC(C)(C)C(=O)O`, the Potency entry is “inactive”.

On to `C=CCOCC(O)CO` (stereo unspecified), for which the Potency result was “inactive”.

Consider `CC(C)(O)Cc1ccccc1`, for which the Potency result was “inactive”.

On to `CCC(C(=O)OCCOCCN(CC)CC)c1ccccc1` (stereo unspecified), for which the Potency result is “inactive”.

As for `CCN(CC)CC(=O)OCC(=O)[C@@]1(O)CC[C@H]2[C@@H]3CCC4=CC(=O)CC[C@]4(C)[C@H]3[C@@H](O)C[C@@]21C`, the Potency result was “inactive”.

For the compound `CCCCN(CCCC)CCCCCCN(CCCC)CCCC`, the Potency entry was “inactive”.

On to `C=CC(O)CCCCC` (stereo unspecified), for which the Potency result is “inactive”.

For `CCC(OCCCOC)OC(C)=O` (stereo unspecified), the Potency entry was “inactive”.

For `O=[N+]([O-])c1cncn1CCN1CCOCC1`, the Potency entry is “inactive”.

`Cc1ncsc1CCO`: the Potency entry was “inactive”.

As to `CCCCCCCCCC(C)=O`, the Potency entry is “inactive”.

With `CCOC(=O)OC(=O)OCC`, the Potency entry was “inactive”.

Consider `O=S(O)CO`, for which the Potency entry was “inactive”.

For the compound `COc1cc(C=O)ccc1OC(=O)C(C)C`, the Potency result was “inactive”.

Turning to `O=C1CCC(=O)N1`, the Potency result is “inactive”.

For `NS(=O)(=O)c1ccccc1Cl`, the Potency result is “inactive”.

For `CCC(C)=O`, the Potency entry is “inactive”.

As for `CCC(=O)CC`, the Potency entry was “inactive”.

Turning to `N#C[C@@H]1C[C@@H]2C[C@@H]2N1C(=O)[C@@H](N)C12CC3CC(CC(O)(C3)C1)C2`, the Potency result is “inactive”.

Take `O=[N+]([O-])c1ccc(Oc2ccc([N+](=O)[O-])cc2)cc1`: the Potency entry was “inactive”.

Take `NC(=O)NNC(N)=O`: the Potency entry was “inactive”.

As to `C[C@@H](O)[C@H]1C(=O)N2C(C(=O)O)=C(SCCN=CN)C[C@H]12`, the Potency entry was “inactive”.

On to `NCCNCCN`, for which the Potency result was “inactive”.

As for `CCCCCCCCCCCCCCC(=O)NC(CO)CCCCCCCCCCCCCC` (stereo unspecified), the Potency entry is “inactive”.

Take `COCCCOc1cc(C[C@@H](C[C@H](N)[C@@H](O)C[C@H](C(=O)NCC(C)(C)C(N)=O)C(C)C)C(C)C)ccc1OC`: the Potency result is “inactive”.

As to `Cc1ccc(S(=O)(=O)NC(=O)NC2CCCCCCC2)cc1`, the Potency entry was “inactive”.

For `Clc1nc(Cl)c(Cl)c(Cl)c1Cl`, the Potency entry is “inactive”.

As for `N=C(N)c1ccccc1`, the Potency result was “inactive”.

Consider `O=C(O)CSCC(=O)NC1CCSC1=O` (stereo unspecified), for which the Potency entry was “inactive”.

In the case of `CC(C)C(=O)Nc1cccc(C2CN3CCSC3=N2)c1` (stereo unspecified), the Potency entry is “inactive”.

`CC(COC(=O)c1ccccc1)OC(=O)c1ccccc1` (stereo unspecified): the Potency entry was “inactive”.

For the compound `Nc1nc(=O)n([C@@H]2O[C@H](CO)[C@@H](O)[C@@H]2F)cc1I`, the Potency entry is “inactive”.

`CC(C)OC(C)C`: the Potency result was “inactive”.

As for `CCOCCOC(=O)/C=C/c1ccc(OC)cc1`, the Potency result was “inactive”.

In the case of `CC(C)CCCCCOC(=O)CCS`, the Potency result was “inactive”.

With `ClC/C=C\CCl`, the Potency result is “inactive”.

In the case of `CCCCCCCCCCCCCCCCC`, the Potency entry was “inactive”.

In the case of `OCC1CC2CC1C1CCC(CO)C21` (stereo unspecified), the Potency entry was “inactive”.

On to `CCCCN(CCO)CCO`, for which the Potency result was “inactive”.

Consider `CC(C)(C)c1ccc(C=O)cc1`, for which the Potency entry was “inactive”.

For `c1ccc2cc3c4ccccc4c4ccccc4c3cc2c1`, the Potency result is “inactive”.

As to `CCN(CC)CCN`, the Potency entry was “inactive”.

With `CC(=O)CC(=O)Nc1ccc2[nH]c(=O)[nH]c2c1`, the Potency result is “inactive”.

Consider `O=C1OC[C@H](Cc2cccc(O)c2)[C@H]1Cc1cccc(O)c1`, for which the Potency result was “inactive”.

With `[K+]`, the Potency result is “inactive”.

In the case of `CCCO[Si](OCCC)(OCCC)OCCC`, the Potency entry is “inactive”.

For `CCOC(=O)NCCC[Si](OCC)(OCC)OCC`, the Potency result is “inactive”.

On to `O=S(=O)(O)c1ccc2c(N=Nc3ccc(S(=O)(=O)O)c4ccccc34)c(O)c(S(=O)(=O)O)cc2c1`, for which the activity change, negative = inhibition was 0.317% [at 8.38 µM] (inactive).

In the case of `CC(=O)Nc1ncc([N+](=O)[O-])s1`, the Potency result is “inactive”.

As for `O=C1Nc2ccccc2C1=O`, the Potency result is “inactive”.

In the case of `CC[C@@H]1C[C@H](N(Cc2cc(C(F)(F)F)cc(C(F)(F)F)c2)C(C)=O)c2cc(C(F)(F)F)ccc2N1C(=O)OC(C)C`, the Potency entry was “inactive”.

On to `CC1(C)CO[C@@H](CC(=O)O)CN1`, for which the Potency result is “inactive”.

With `FC(F)(F)c1ccccc1-n1ccnc1`, the Potency result is “inactive”.

For `C=C(C)C(=O)NCCCN(C)C`, the Potency result was “inactive”.

Regarding `CC(=O)N[C@@H](CC(C)C)C(=O)O`, the Potency entry was “inactive”.

Consider `O=S(=O)(O)C(F)(F)F`, for which the Potency result is “inactive”.

For the compound `COC(=O)c1ccc([N+](=O)[O-])cc1`, the Potency result is “inactive”.

For the compound `CC(O)CNCC(C)O` (stereo unspecified), the Potency entry was “inactive”.

`CN1CCCC1`: the Potency result was “inactive”.

Take `C=CCCCCCCCCCCC`: the activity change, negative = inhibition is -0.184% [at 8.38 µM] (inactive).

For `CC(C)(CCl)c1ccccc1`, the Potency entry was “inactive”.

For `CC(C)CCCCCCCCCCCCCCC(=O)O`, the Potency entry is “inactive”.

As for `CCOc1cc(NC(C)=O)ccc1C(=O)OC`, the Potency result is “inactive”.

With `CC(C)(CC(=O)O)C(=O)O`, the Potency entry was “inactive”.

Take `O=C(O)CNC(=O)c1ccccc1I`: the Potency entry was “inactive”.

Turning to `C=CCCCCCCCCO`, the Potency result is “inactive”.

As for `NCc1cccc(CN)c1`, the Potency result is “inactive”.

Turning to `CCC(C)SSC(C)CC` (stereo unspecified), the Potency result was “inactive”.

Consider `CC(=O)N[C@@H](Cc1ccc(O)cc1)C(=O)O`, for which the Potency result was “inactive”.

On to `Cc1cccc(C)c1NC(=O)CN1CCCCCC1`, for which the Potency entry is “inactive”.

In the case of `CCCCCCc1ccc(-c2ccc(C#N)cc2)cc1`, the Potency result was “inactive”.

As for `CC1=C(O)C(=O)OC1C` (stereo unspecified), the Potency result was “inactive”.

Consider `O=Cc1ccc(Cl)c(Cl)c1`, for which the Potency result was “inactive”.

Take `COc1cc(C(=O)N2CCCCCCC2)cc(OC)c1OC`: the Potency entry is “inactive”.

`COC(=O)/C=C(/C)N`: the Potency result was “inactive”.

Consider `O=C(OCCOCCO)c1ccccc1Nc1cccc(C(F)(F)F)c1`, for which the Potency entry is “inactive”.

Regarding `Oc1ccc2c(c1)OC[C@@H](N1CCC(O)(c3ccc(F)cc3)CC1)[C@H]2O`, the Potency entry was “inactive”.

`CSCCC=O`: the Potency result is “inactive”.

For `N#CCN(CC#N)CCN(CC#N)CC#N`, the Potency result is “inactive”.

Consider `CC(CC=O)CC(C)(C)C` (stereo unspecified), for which the Potency result was “inactive”.

As to `OCc1ccccc1O`, the Potency entry was “inactive”.

`c1ccc2c(c1)Oc1ccccc1S2`: the Potency result was “inactive”.

In the case of `CC(=O)CC(C)(C)C1CCCCC1`, the Potency entry is “inactive”.

For the compound `O=C(Nc1ccc([N+](=O)[O-])cc1)Nc1ccc([N+](=O)[O-])cc1` (tested in a mixture with another compound), the Potency result is “inactive”.

For `CC(=O)OCCc1ccccc1`, the Potency entry is “inactive”.

Regarding `CC(=O)c1cc2ccccc2s1`, the Potency entry was “inactive”.

In the case of `O=[N+]([O-])c1ccc2c(c1)Cc1ccccc1-2`, the Potency entry is “inactive”.
